Results filed as inconclusive are left out. Where a call stands in place of a potency, no number is given. Unmarked numbers belong to inactive results. Active and inactive are the calls of the source. Unless noted, the call rests on the fitted dose curve; in most records, active means well fitted curve in the direction sought with a large enough effect in the repeat runs; inconclusive means weak or mixed curves; inactive means no such curve, though single readings can be large; an effect the other way counts as inactive or inconclusive.
Key:
[1] = qHTS assay to identify small molecule agonists of the vitamin D receptor (VDR) signaling pathway - cell viability counter screen (AID 743224); further: series mostly up to about 63 µM; nearly all actives have a fitted effect of over 50% in size
In short: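 Viability is measured in the same wells as the VDR-bla reporter assay: after 16 h compound treatment and 2 h substrate loading, CellTiter-Glo is added and luminescence read 30 min later.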

[2] = qHTS assay to identify small molecule agonists of the NFkB signaling pathway (AID 1159509; active means well fitted curve in the direction sought with a large enough effect in the signal ratio in the repeat runs, not every such curve was filed as active; the % refers to the signal ratio; further: series mostly up to about 61 µM)
In short: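 After overnight attachment, reporter cells received test compounds, DMSO or positive controls and were incubated 5 hr at 37 C. FRET substrate was then added for 1.5 hr at room temperature before dual-emission fluorescence reading.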

[3] = qHTS assay to identify small molecule agonists of the NFkB signaling pathway - cell viability counter screen (AID 1159515; calls by dose curve; further: series mostly up to about 61 µM; nearly all actives have a fitted effect of over 55% in size)
In short: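 Multiplexed viability readout: after the 5 hr compound exposure and 1.5 hr FRET substrate step, CellTiter-Glo reagent went into the same NFkB-bla ME-180 wells; ATP luminescence was measured after 30 min at room temperature.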

[4] = qHTS assay to identify small molecule agonists of the endoplasmic reticulum stress response signaling pathway (AID 1159516; active means well fitted activation curve with a large enough effect in the signal ratio in the repeat runs, not every such curve was filed as active; the % refers to the signal ratio)
In short: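 Tox21 10K library screened in quantitative HTS format on ESRE-bla HeLa cells, a beta-lactamase reporter under ER stress response element control; 5 hr treatment, FRET read.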

[5] = qHTS assay to identify small molecule agonists of the endoplasmic reticulum stress response signaling pathway - cell viability counter screen (AID 1159517; calls by dose curve; further: series mostly up to about 61 µM; nearly all actives have a fitted effect of over 50% in size)
In short: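 Luminescence readout: CellTiter-Glo, 30 min RT, same wells as the ESRE-bla reporter read. HeLa ESRE-bla, 1,500 cells/well, o/n 37 C; cpd 5 hr 37 C/5% CO2.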

[6] = qHTS assay to identify small molecule antagonists of the retinoid-related orphan receptor gamma (ROR-gamma) signaling pathway - cell viability counter screen (AID 1159520); further: nearly all actives have a fitted effect of over 50% in size
In short: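 Tet-on ROR gamma CHO cells (1,000/well) were plated 4 hr, given compounds in DMSO for 2 hr at 37 C, then induced with 1 uM final doxycycline for 16 hr. Viability was read as ATP by CellTiter-Glo luminescence after 30 min.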

[7] = biological target: Nuclear receptor ROR-gamma (Homo sapiens) (UniProt P51449); experiment: qHTS assay to identify small molecule antagonists of the retinoid-related orphan receptor gamma (ROR-gamma) signaling pathway (AID 1159521; further: nearly all actives have a fitted effect of over 50% in size; further: potency means the concentration at half of the fitted maximal effect)
In short: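 CHO Tet-on RORγ, RORE-luc reporter. Cpd 2 h pre-incubation, then dox hyclate 1 uM final, 16 h, 37 C/5% CO2. ONE-Glo luminescence; decrease = antagonist.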

[8] = qHTS assay to identify small molecule agonists of the AP-1 signaling pathway - cell viability counter screen (AID 1159525; calls by dose curve; further: nearly all actives have a fitted effect of over 55% in size)
In short: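 ME-180 AP-1-bla, 2500 cells/well, Opti-MEM + 0.5% dialyzed FBS; overnight 37 °C; cpd 15-pt titration, 5 h 37 °C; CellTiter-Glo 30 min RT; luminescence read; normalised to TOAB and DMSO controls.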

[9] = qHTS assay to identify small molecule agonists of the AP-1 signaling pathway (AID 1159526; calls by dose curve)
[10] = qHTS assay to identify small molecule agonists of the RXR signaling pathway - cell viability counter screen (AID 1159529)
In short: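 HEK 293T RXRa-bla cells, 2% CS-FBS; 5 h settle; cpd 16 h 37 C, 5% CO2; CellTiter-Glo 30 min RT, luminescence. Tetraoctyl ammonium bromide as positive control.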

[11] = qHTS assay to identify small molecule antagonists of the retinoid acid receptor (RAR) signaling pathway - cell viability counter screen (AID 1159551); further: nearly all actives have a fitted effect of over 35% in size
In short: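 Cytotoxicity counter screen in C3RL4 cells: 6 h compound exposure with 1 uM retinol (final), viability from cellular ATP by luminescence.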

[12] = qHTS assay to identify small molecule antagonists of the vitamin D receptor (VDR) signaling pathway - cell viability counter screen (AID 743225); further: nearly all actives have a fitted effect of over 50% in size
In short: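 Read-out: CellTiter-Glo luminescence measured 30 min after reagent addition at room temperature. Cells were VDR-bla HEK 293T exposed 16 h at 37C, 5% CO2, to compound with 3 nM final calcitriol agonist.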

[13] = qHTS assay to identify small molecule agonists of the retinoic acid receptor (RAR) signaling pathway (AID 1159553)
In short: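 Agonist activity was scored in C3RL4 cells bearing a retinoic acid response element luciferase construct. Cells were treated with compounds for 6 hr at 37 C, and luciferase signal was measured as luminescence.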

[14] = qHTS assay to identify small molecule antagonists of the retinoic acid receptor (RAR) signaling pathway (AID 1159552; further: nearly all actives have a fitted effect of over 50% in size)
In short: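 Cells of the C3RL4 line were seeded, incubated overnight, then dosed with compounds in DMSO followed immediately by retinol (1 uM final). Six hours later luciferase detection reagent went in; signal was measured after 30 min at RT.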

Row | SMILES | Potency [1] | outcome [2] | outcome [3] | outcome [4] | Potency [5] | Potency [6] | Potency [7] | Potency [8] | outcome [9] | Potency [10] | Potency [11] | outcome [12] | Potency [13] | Potency [14]
1 | COc1ccc2c(c1OC)CN1CCc3cc4c(cc3C1C2)OCO4 (stereo not given) | inactive | inactive | inactive | inactive | inactive | inactive | inactive | inactive | inactive | inactive | inactive | – | – | –
2 | CC(=O)CC(c1ccc(Cl)cc1)c1c(O)c2ccccc2oc1=O (stereo not given) | inactive | inactive | inactive | inactive | inactive | inactive | inactive | inactive | inactive | inactive | – | inactive | inactive | –
3 | CCOC(=O)CP(=O)(OCC)OCC | inactive | inactive | inactive | inactive | inactive | inactive | inactive | inactive | inactive | inactive | inactive | inactive | – | –
4 | CN1C[C@@H](NS(=O)(=O)N(C)C)C[C@@H]2c3cccc4c3c(cn4C)C[C@H]21 | inactive | inactive | inactive | inactive | inactive | inactive | inactive | inactive | inactive | inactive | inactive | – | – | –
5 | Nc1cc2c3c(c1)C(c1ccccc1)=N[C@@H](NC(=O)c1cccnc1)C(=O)N3CC2 | inactive | inactive | inactive | inactive | inactive | inactive | inactive | inactive | inactive | inactive | – | inactive | – | –
6 | O=C(N[C@H]1CN2CCC1CC2)c1cc2ccoc2cn1 | inactive | inactive | inactive | inactive | inactive | inactive | inactive | inactive | inactive | inactive | – | inactive | inactive | –
7 | O=S(=O)(O)C(F)(F)C(F)(F)C(F)(F)C(F)(F)C(F)(F)C(F)(F)F | inactive | inactive | inactive | inactive | inactive | inactive | inactive | inactive | inactive | inactive | inactive | – | – | –
8 | NC(=O)O | inactive | inactive | inactive | inactive | inactive | inactive | inactive | inactive | inactive | inactive | inactive | inactive | – | –
9 | CCCSC(=O)Cl | inactive | inactive | inactive | inactive | inactive | inactive | inactive | inactive | inactive | – | inactive | inactive | inactive | inactive
10 | N#CCNCC#N | inactive | inactive | inactive | inactive | inactive | inactive | inactive | inactive | inactive | inactive | inactive | inactive | – | –
11 | O=C(Nc1ccccc1)N(Cc1ccc(Cl)cc1)C1CCCC1 | – | inactive | inactive | inactive | inactive | inactive | 61.1 µM (active) | inactive | inactive | – | inactive | – | inactive | –
12 | C[C@]1(O)CC[C@H]2[C@@H]3CCC4=CC(=O)CC[C@]4(C)[C@@]3(F)[C@@H](O)C[C@@]21C | inactive | inactive | inactive | inactive | inactive | inactive | inactive | inactive | inactive | inactive | inactive | – | – | –
13 | CCOP(=O)(OCC)OP(=O)(OCC)OCC | inactive | inactive | inactive | inactive | inactive | inactive | inactive | inactive | inactive | inactive | – | inactive | – | –
14 | CC(C)CC#N | inactive | inactive | inactive | inactive | inactive | inactive | inactive | inactive | inactive | inactive | – | inactive | inactive | inactive
15 | CCNc1nc(NC(C)C)nc(OC)n1 | inactive | inactive | inactive | inactive | inactive | inactive | inactive | inactive | inactive | inactive | inactive | inactive | – | –
16 | N#CCBr | inactive | inactive | inactive | inactive | inactive | inactive | inactive | inactive | inactive | inactive | inactive | inactive | – | –
17 | CS(=O)(=O)c1cc(C(F)(F)F)ccc1C(=O)c1cnoc1C1CC1 | inactive | inactive | inactive | inactive | inactive | inactive | inactive | inactive | inactive | inactive | – | – | inactive | inactive
18 | CN1CCC(O)(c2ccc(F)cc2)C(C(=O)c2ccc(F)cc2)C1 (stereo not given) | inactive | inactive | inactive | inactive | inactive | inactive | inactive | inactive | inactive | inactive | inactive | inactive | – | –

Reference: PubChem BioAssay (Tox21)
